The subject of one experiment is LTK. To be noted: concentration: 1 μM, replicates: in singlicate, n = 1.
In a further experiment the test system is LYN. To be noted: concentration: 1 μM, replicates: in singlicate; n = 1.
A further experiment concerns T1, LZK.
T1 construct: gene MAP3K13
The conditions noted are these: concentration: 1 μM, replicates: in singlicate, n = 1.

In another experiment the test system is MAK. The conditions noted are these: concentration: 1 μM, replicates: in singlicate, n = 1.
The test system of a further experiment is MAP3K15. To be noted: concentration: 1 μM, replicates: in singlicate; n = 1.
Another experiment relates to MAP3K1. The conditions noted are these: concentration: 1 μM, replicates: in singlicate, n = 1.
In the next experiment the test system is MAP3K2. The conditions noted are these: concentration: 1 μM, replicates: in singlicate, n = 1.
The next experiment concerns MAP3K3. The conditions noted are these: concentration: 1 μM, replicates: in singlicate; n = 1.
A further experiment has as its system MAP3K4. To be noted: concentration: 1 μM, replicates: in singlicate, n = 1.
The next experiment concerns MAP4K2. The conditions noted are these: concentration: 1 μM, replicates: in singlicate; n = 1.
The subject of the next experiment is MAP4K3. To be noted: concentration: 1 μM, replicates: in singlicate; n = 1.
For another experiment, the system named is MAP4K4. The conditions noted are these: concentration: 1 μM, replicates: in singlicate, n = 1.
The test system of a further experiment is MAP4K5. To be noted: concentration: 1 μM, replicates: in singlicate, n = 1.
The next experiment has as its system MAPKAPK2. The conditions noted are these: concentration: 1 μM, replicates: in singlicate, n = 1.
The test system of another experiment is MAPKAPK5. To be noted: concentration: 1 μM, replicates: in singlicate; n = 1.
The test system of another experiment is MARK1. The conditions noted are these: concentration: 1 μM, replicates: in singlicate, n = 1.
Another experiment deals with MARK2. The conditions noted are these: concentration: 1 μM, replicates: in singlicate, n = 1.
The subject of a further experiment is MARK3. The conditions noted are these: concentration: 1 μM, replicates: in singlicate, n = 1.
The next experiment has as its system MARK4. To be noted: concentration: 1 μM, replicates: in singlicate, n = 1.
A further experiment deals with MAST1. To be noted: concentration: 1 μM, replicates: in singlicate, n = 1.

Values joined by “and” are separate entries in the source; they are usually repeats but may differ in a detail not shown here. Equal entries are not always repeated. Where two headings read alike, the source gives them in different places.
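Further: KINOMEscan kinase panel screen.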

For `CCCCCc1nc2c(N)ncnc2n1CCCCC` [SKF-97255], the “%Inh” value was 6% in the experiment with LTK; 0% with LYN; 0% in the experiment with LZK; 0% with MAK; 0% with MAP3K15; 18% with MAP3K1. The “%Inh” value is reported as 29% in the experiment on MAP3K2; 0% in the experiment on MAP3K3; 10% in the experiment on MAP3K4; 0% in the experiment on MAP4K2; 2% with MAP4K3; 0% with MAP4K4. In addition, the “%Inh” value in the experiment on MAP4K5 is on record as 0%; with MAPKAPK2, 0%; in the experiment with MAPKAPK5, 0%; with MARK1 it was 24%; with MARK2, 0%; in the experiment on MARK3 it was 20%. Also, the “%Inh” value was determined as 31% in the experiment with MARK4 and 25% with MAST1.

As for `c1ccc(-c2n[nH]cc2-c2ccnc3ccccc23)nc1` [GW271431], the “%Inh” value in the experiment on LTK is 13%; with LYN, 0%; in the experiment on LZK, 0%; in the experiment with MAK, 17%; in the experiment with MAP3K15, 0%; with MAP3K1, 16%. Also, the “%Inh” value in the experiment with MAP3K2 is given as 11%; in the experiment on MAP3K3, 0%; with MAP3K4, 4%; with MAP4K2 it was 0%; in the experiment on MAP4K3 it was 16%; in the experiment on MAP4K4, 23%. The “%Inh” value in the experiment with MAP4K5 is 3%; in the experiment on MAPKAPK2, 9%; in the experiment on MAPKAPK5, 0%; in the experiment on MARK1, 0%; with MARK2 it was 0%; in the experiment with MARK3, 0%. The “%Inh” value in the experiment with MARK4 was determined as 6%; in the experiment on MAST1, 0%.

Regarding `CCc1nc(-c2cccc(C)c2)c(-c2ccnc(NCc3ccccc3)c2)s1`, the “%Inh” value in the experiment with LTK came to 0%; in the experiment with LYN, 8%; in the experiment with LZK, 0%; with MAK it was 26%; in the experiment with MAP3K15, 3%; in the experiment on MAP3K1, 0%. Moreover, the “%Inh” value in the experiment on MAP3K2 is 0%; in the experiment on MAP3K3 it was 0%; in the experiment on MAP3K4, 0%; in the experiment on MAP4K2 it was 3%; in the experiment on MAP4K3 it was 0%; in the experiment with MAP4K4 it was 12%. Besides, the “%Inh” value with MAP4K5 was determined as 0%; in the experiment on MAPKAPK2, 0%; in the experiment on MAPKAPK5 it was 0%; in the experiment on MARK1, 0%; with MARK2, 1%; in the experiment with MARK3 it was 0%. In addition, the “%Inh” value with MARK4 and in the experiment on MAST1 was 0% throughout.

Take `[2H]C([2H])(c1cccc(C(F)(F)F)c1C)n1ccn2c(=O)nc(N3CCOCC3)cc12` [GSK2336394]: the “%Inh” value with LTK turned out to be 19%; in the experiment with LYN it was 0%; in the experiment on LZK, 0%; in the experiment on MAK it was 17%; with MAP3K15, 0%; with MAP3K1 it was 0%. Besides, the “%Inh” value was 5% with MAP3K2; 0% in the experiment with MAP3K3; 25% in the experiment on MAP3K4; 0% with MAP4K2; 0% with MAP4K3; 6% in the experiment on MAP4K4. Further, the “%Inh” value is on record as 0% in the experiment with MAP4K5; 22% with MAPKAPK2; 0% in the experiment with MAPKAPK5; 0% with MARK1; 0% in the experiment with MARK2; 0% in the experiment on MARK3. In addition, the “%Inh” value with MARK4 is recorded as 2%; in the experiment with MAST1, 0%.

`N#Cc1c(N2CCOCC2)sc(-c2ccn[nH]2)c1-c1ccc(Cl)cc1`: the “%Inh” value in the experiment on LTK is reported as 17%; in the experiment with LYN, 0%; with LZK, 20%; with MAK, 12%; with MAP3K15, 45%; in the experiment on MAP3K1, 5%. The “%Inh” value in the experiment with MAP3K2 came out at 0%; with MAP3K3, 30%; with MAP3K4, 2%; in the experiment on MAP4K2, 0%; in the experiment with MAP4K3, 0%; with MAP4K4 it was 0%. In addition, the “%Inh” value is reported as 0% in the experiment with MAP4K5; 0% in the experiment on MAPKAPK2; 2% in the experiment with MAPKAPK5; 1% with MARK1; 0% in the experiment on MARK2; 27% with MARK3. The “%Inh” value was found to be 0% in the experiment with MARK4 and 53% in the experiment on MAST1.

Consider `CC(C)(CN)c1nc(-c2ccc(Cl)c(O)c2)c(-c2ccncc2)[nH]1.O=C(O)C(F)(F)F` [SB-477794], for which the “%Inh” value in the experiment with LTK (1 µM) was 18% and 30%; in the experiment with LYN it was 91.1%; in the experiment on LZK (1 µM), 49% and 47%; in the experiment with MAK (1 µM) it was 41% and 0%; with MAP3K15, 0%; in the experiment on MAP3K1 (1 µM), 22% and 7%. The “%Inh” value with MAP3K2 (1 µM) is 43% and 35%; in the experiment with MAP3K3 it was 0%; in the experiment with MAP3K4 (1 µM) it was 0% and 13%; in the experiment on MAP4K2 it was 0%; in the experiment with MAP4K3, 0%; with MAP4K4 (1 µM), 81% and 83%. The “%Inh” value in the experiment with MAP4K5 (1 µM) was 17% and 26%; in the experiment on MAPKAPK2 (1 µM) it was 13% and 0%; in the experiment with MAPKAPK5, 0%; with MARK1 (1 µM) it was 0% and 4%; with MARK2 (1 µM), 0% and 22%; with MARK3 (1 µM), 0% and 6%. The “%Inh” value in the experiment with MARK4 (1 µM) was 0% and 13%; in the experiment with MAST1 (1 µM), 0% and 45%.

Consider `COc1ccc(CNC(=O)NC2CCN(c3ccnc(Nc4ccc(OC)cc4)n3)C2)cc1` (centres unmarked) [GSK1379727], for which the “%Inh” value in the experiment with LTK came to 0%; in the experiment on LYN, 0%; in the experiment on LZK, 0%; in the experiment with MAK, 7%; in the experiment on MAP3K15 it was 0%; in the experiment on MAP3K1 it was 0%. Moreover, the “%Inh” value is on record as 0% in the experiment with MAP3K2; 0% with MAP3K3; 10% with MAP3K4; 0% in the experiment with MAP4K2; 0% with MAP4K3; 0% in the experiment on MAP4K4. In addition, the “%Inh” value came out at 0% with MAP4K5; 20% in the experiment with MAPKAPK2; 0% in the experiment with MAPKAPK5; 0% in the experiment on MARK1; 0% in the experiment on MARK2; 0% in the experiment with MARK3. Further, the “%Inh” value with MARK4 and in the experiment with MAST1 was 0% throughout.

Values taken from publication PMC5540273 (PLoS ONE, 2017).
